ChEMBL document CHEMBL3988442, “University of Dundee, Small-Polar-MMV Screening Library” (2021)
For some of these results: Measured potencies and affinities stand elsewhere.

What was measured:
Design in all cases: scale not given: direction of the effect not stated beside the values
[1] = molecular target: Protein translocase subunit SecA (Escherichia coli (strain K12)) (UniProt P10408); assay: Assay to Identify E. coli SecA ATPase Inhibitors; type: functional; settings: 30 µM
[2] = molecular target: T1, Ubiquitin-activating enzyme e1, putative (Leishmania donovani (strain BPK282A1)) (UniProt E9BSI1); assay: Leishmania donovani Ubiquitin Activating Enzyme (LdE1); type: functional; settings: 30 µM
T1 sequence (whole entry): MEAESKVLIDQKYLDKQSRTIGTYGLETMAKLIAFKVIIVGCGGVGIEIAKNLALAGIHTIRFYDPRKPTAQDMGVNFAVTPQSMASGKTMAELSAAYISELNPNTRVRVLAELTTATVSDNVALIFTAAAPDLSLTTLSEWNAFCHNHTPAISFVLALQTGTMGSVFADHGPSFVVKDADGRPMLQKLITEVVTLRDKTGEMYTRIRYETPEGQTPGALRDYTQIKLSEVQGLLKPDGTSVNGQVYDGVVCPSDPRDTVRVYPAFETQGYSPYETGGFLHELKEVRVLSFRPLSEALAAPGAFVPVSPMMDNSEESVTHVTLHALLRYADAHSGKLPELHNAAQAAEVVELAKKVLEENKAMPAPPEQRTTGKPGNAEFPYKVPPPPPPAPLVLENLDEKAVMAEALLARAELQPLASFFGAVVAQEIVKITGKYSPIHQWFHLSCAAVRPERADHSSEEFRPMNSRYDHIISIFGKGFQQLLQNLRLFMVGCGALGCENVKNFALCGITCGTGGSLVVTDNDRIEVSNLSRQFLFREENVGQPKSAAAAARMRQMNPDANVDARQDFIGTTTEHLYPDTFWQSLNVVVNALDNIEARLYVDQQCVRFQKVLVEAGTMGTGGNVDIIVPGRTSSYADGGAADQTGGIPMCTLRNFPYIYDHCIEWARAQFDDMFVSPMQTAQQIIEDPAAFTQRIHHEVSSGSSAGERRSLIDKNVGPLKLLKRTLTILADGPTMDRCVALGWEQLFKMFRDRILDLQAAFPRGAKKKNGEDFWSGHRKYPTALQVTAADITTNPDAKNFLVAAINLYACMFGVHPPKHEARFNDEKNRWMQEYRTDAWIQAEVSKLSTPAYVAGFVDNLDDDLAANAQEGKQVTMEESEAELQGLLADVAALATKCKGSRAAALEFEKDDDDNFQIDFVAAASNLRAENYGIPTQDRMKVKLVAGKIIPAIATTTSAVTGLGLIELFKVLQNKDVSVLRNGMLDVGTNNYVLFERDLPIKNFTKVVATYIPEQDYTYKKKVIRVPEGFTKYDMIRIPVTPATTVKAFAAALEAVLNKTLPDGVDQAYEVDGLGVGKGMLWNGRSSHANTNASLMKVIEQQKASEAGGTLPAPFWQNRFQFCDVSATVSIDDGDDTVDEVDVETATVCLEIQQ

[3] = molecular target: AMP-activated protein kinase, AMPK (Homo sapiens) (UniProt P54646+O43741+P54619+Q9UGJ0+Q9Y478+Q13131+Q9UGI9); assay: AMP-dependent Kinase enzyme assay. An in vitro enzyme assay that detects ADP turnover that is directly proportional to AMPK activity. This uses naive AMPK that is activated during the assay with MK-8722; type: functional; settings: 30 µM
[4] = molecular target: Sialic acid-binding Ig-like lectin 9 (Homo sapiens) (UniProt Q9Y336); assay: Hs-Siglec9 ALPHAscreen SOP 20170721; settings: 10 µM
Sialic acid-binding Ig-like lectin 9 (Homo sapiens), sequence (Q9Y336 whole entry): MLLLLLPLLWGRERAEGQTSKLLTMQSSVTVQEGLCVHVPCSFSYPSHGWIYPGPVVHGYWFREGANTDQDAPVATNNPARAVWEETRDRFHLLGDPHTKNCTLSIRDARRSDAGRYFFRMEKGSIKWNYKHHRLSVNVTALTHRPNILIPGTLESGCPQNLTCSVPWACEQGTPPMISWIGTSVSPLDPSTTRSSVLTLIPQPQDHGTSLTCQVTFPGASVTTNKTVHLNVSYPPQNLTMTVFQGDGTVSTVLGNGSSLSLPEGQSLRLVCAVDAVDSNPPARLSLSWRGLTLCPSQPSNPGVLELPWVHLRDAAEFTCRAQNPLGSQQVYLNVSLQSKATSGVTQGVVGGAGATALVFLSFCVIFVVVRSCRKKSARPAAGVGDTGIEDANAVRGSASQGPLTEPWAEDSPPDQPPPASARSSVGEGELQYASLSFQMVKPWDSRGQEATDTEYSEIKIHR

Trypanosoma cruzi = assay: Trypanosoma cruzi phosphomannomutase and mannose-1-phosphate guanylyltransferase assay; type: functional; settings: 10 µM
[5] = molecular target: T2, Arginase-2, mitochondrial (Homo sapiens) (UniProt P78540); assay: in vitro enzyme assay to detect the production of urea directly proportional to the activity of Arginase II; type: functional; settings: 33.3 µM; further: in the data most compounds retested in dose-response had high values
T2 sequence (whole entry): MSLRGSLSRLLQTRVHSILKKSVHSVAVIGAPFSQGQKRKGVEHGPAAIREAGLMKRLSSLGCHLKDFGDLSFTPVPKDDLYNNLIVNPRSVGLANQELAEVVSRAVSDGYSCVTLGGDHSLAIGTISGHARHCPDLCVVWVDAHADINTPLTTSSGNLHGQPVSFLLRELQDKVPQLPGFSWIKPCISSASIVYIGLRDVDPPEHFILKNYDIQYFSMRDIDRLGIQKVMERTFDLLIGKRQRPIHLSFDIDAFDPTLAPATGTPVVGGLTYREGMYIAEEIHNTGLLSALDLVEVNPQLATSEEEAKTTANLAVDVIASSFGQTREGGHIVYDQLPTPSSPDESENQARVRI

[6] = molecular target: T3, Proteasome subunit beta (Trypanosoma cruzi) (UniProt O96673); assay: Trypanosoma cruzi proteasome chymotrypsin-like activity (TcProtChymo) assay.; further: in the data most compounds retested in dose-response had high values; type: functional; settings: 9.37 µM
T3 sequence (whole entry): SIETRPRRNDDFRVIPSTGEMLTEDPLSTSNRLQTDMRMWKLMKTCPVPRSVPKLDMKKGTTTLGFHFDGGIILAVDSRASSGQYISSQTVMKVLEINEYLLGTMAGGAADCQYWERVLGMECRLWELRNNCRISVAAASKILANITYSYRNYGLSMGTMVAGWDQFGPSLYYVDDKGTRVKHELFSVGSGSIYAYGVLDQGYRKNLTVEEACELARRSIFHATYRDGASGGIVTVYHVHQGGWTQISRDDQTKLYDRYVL

Homo sapiens = species on record: Homo sapiens; assay: To identify inhibition of the IFN signalling (Jak-Stat) pathway via expression of an eGFP reporter gene under the control of an IFN-stimulated response element (ISRE) containing MxA promoter.; type: functional; settings: 30 µM
[7] = molecular target: T4, Tyrosyl-tRNA synthetase, putative (Trypanosoma cruzi (strain CL Brener)) (UniProt Q4DSP6); assay: Trypanosoma cruzi tyrosyl tRNA synthetase (TcYRS) _High Tyrosine SOP; type: functional; settings: 30 µM; further: in the data most compounds retested in dose-response had high values
T4 sequence (whole entry): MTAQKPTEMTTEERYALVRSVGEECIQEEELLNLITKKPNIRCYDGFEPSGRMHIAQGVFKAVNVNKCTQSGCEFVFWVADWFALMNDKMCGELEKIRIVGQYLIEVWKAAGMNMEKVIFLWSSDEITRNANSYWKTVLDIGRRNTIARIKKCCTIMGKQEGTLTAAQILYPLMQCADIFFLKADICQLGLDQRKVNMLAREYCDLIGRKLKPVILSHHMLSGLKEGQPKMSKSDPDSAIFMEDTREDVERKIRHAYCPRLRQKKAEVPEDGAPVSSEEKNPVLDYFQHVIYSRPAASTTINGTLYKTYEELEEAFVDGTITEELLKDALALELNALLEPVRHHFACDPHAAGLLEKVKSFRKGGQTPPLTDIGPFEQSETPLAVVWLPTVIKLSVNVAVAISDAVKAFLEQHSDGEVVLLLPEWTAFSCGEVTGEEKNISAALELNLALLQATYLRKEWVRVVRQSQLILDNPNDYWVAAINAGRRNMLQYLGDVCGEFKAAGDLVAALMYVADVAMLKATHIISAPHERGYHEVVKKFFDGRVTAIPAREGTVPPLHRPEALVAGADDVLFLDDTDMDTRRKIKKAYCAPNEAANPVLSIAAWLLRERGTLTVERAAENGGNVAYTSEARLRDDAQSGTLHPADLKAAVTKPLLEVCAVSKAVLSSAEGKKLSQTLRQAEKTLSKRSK

[8] = molecular target: T4, Tyrosyl-tRNA synthetase, putative (Trypanosoma cruzi (strain CL Brener)); assay: Trypanosoma cruzi tyrosyl tRNA synthetase (TcYRS) SOP; type: functional; settings: 30 µM
[9] = molecular target: Chromo domain-containing protein 1 (Saccharomyces cerevisiae (strain ATCC 204508 / S288c) (Baker's yeast)) (UniProt P32657); assay: ScCHD-1 Enzyme Inhibition Assay; type: functional; settings: 30 µM; further: in the data most compounds retested in dose-response had high values
Chromo domain-containing protein 1 (Saccharomyces cerevisiae (strain ATCC 204508 / S288c) (Baker's yeast)), sequence (P32657 whole entry, the tested form may be a part): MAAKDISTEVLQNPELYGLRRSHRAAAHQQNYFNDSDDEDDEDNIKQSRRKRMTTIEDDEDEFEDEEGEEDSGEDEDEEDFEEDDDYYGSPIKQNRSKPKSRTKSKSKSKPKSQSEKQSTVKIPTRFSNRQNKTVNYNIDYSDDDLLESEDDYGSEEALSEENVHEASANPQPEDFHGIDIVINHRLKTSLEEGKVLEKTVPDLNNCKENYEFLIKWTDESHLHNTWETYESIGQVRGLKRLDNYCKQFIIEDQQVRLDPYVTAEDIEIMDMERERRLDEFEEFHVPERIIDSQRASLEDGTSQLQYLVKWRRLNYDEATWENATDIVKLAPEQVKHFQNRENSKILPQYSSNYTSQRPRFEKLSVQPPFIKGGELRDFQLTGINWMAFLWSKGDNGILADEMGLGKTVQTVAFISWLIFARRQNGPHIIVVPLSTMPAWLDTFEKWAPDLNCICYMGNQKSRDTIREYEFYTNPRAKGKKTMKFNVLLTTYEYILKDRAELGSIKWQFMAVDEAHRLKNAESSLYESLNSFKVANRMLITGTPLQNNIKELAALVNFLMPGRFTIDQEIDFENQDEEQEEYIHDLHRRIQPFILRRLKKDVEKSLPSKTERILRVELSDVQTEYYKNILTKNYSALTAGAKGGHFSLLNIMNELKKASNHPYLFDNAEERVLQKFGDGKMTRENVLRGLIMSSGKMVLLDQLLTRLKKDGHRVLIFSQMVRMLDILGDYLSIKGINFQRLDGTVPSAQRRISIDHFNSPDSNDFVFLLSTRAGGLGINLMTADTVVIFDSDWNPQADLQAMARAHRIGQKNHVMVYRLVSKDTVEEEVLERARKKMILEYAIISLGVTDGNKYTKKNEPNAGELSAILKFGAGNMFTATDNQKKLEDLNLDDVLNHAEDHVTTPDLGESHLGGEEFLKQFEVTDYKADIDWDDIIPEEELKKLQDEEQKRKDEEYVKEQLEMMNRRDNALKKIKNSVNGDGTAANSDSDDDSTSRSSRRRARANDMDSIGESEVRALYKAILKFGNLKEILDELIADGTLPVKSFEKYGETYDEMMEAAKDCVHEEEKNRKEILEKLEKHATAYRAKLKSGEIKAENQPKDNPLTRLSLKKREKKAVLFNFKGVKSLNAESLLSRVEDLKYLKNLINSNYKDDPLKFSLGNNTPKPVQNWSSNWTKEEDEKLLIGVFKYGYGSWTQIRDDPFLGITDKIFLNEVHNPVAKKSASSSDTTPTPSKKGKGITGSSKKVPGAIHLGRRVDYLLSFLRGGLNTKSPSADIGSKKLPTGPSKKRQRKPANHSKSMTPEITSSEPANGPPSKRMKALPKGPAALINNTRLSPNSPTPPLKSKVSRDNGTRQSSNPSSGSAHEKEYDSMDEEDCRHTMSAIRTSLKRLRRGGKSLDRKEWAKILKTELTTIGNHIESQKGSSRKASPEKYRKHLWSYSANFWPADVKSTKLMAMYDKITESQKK

Protein translocase subunit SecA (Escherichia coli (strain K12)), sequence (P10408 whole entry): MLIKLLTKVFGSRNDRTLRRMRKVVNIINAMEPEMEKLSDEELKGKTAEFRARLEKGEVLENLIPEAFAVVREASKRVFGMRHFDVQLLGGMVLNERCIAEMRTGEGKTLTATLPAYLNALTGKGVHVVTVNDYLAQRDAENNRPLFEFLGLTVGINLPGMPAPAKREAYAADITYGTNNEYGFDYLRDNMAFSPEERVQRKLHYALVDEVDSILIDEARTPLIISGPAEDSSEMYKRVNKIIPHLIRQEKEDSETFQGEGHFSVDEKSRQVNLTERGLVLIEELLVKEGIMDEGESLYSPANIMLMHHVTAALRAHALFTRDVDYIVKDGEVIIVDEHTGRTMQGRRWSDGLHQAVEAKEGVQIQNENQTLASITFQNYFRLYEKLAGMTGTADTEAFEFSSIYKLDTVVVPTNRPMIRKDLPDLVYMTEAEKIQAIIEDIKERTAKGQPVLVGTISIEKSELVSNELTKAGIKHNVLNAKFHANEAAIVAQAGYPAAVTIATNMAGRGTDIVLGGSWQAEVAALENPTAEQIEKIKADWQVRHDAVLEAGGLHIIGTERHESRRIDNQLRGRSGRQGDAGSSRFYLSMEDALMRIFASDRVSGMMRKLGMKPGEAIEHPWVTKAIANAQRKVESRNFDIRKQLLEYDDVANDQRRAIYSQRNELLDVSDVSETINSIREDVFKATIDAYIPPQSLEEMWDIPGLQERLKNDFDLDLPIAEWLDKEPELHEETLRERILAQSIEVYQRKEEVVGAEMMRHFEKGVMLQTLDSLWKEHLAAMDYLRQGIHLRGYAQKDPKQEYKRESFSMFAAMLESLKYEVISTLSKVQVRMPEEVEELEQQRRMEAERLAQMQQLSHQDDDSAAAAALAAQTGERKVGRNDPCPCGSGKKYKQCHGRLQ

SMILES | Percent Effect [1] [%] | Percent Effect [2] [%] | Percent Effect [3] [%] | Percent Effect [4] [%] | Percent Effect (Trypanosoma cruzi) [%] | Percent Effect [5] [%] | Percent Effect [6] [%] | Percent Effect (Homo sapiens) [%] | Percent Effect [7] [%] | Percent Effect [8] [%] | Percent Effect [9] [%]
O=C(CCc1cccc(F)c1F)N1CCN(Cc2ccco2)CC1 | 0.132 | 2.7 | -1.7 | 9.76 | 3.48 | 0.476 | 10.3 | 0.925 | 0.529 | -2.44 | -2.5
COCCN1C[C@@H]2CN(Cc3cccc(F)c3)CCC[C@]2(C(=O)O)C1 | -4.38 | 0 | 0.729 | -3.33 | -4.24 | 1.94 | 8.53 | 3.04 | -2.12 | -1.28 | -7.5
Cc1noc(C)c1CN(C)C(=O)c1ccc(NC2CC2)nc1 | -1.87 | 15.8 | -5.49 | 6.74 | 1.59 | 2.88 | 5.84 | -7.41 | 9.36 | 18.5 | -4.25
Fc1ccc(CN2CCCC2Cn2cccn2)c2ncccc12 (stereo unspecified) | -3.18 | -16.2 | -9.76 | 11.6 | -2.51 | -0.185 | 3.41 | -3.85 | 11.9 | 11 | 7.89
Cc1nnc(N2CCCC3(CN(Cc4ccc(C)s4)CCO3)C2)o1 (stereo unspecified) | 0.137 | 5.48 | -2.15 | 8.14 | 3.97 | -5.19 | 13.1 | -2.59 | 2.08 | 6.17 | -3.69
CC(C)c1ccc(O)c(C(=O)N2CCN(Cc3cscn3)CC2)c1 | -1.48 | 16.2 | 0.162 | 10.1 | 5.85 | -6.1 | 4.85 | 26.8 | 5.94 | 18.3 | -3.11
NC(=O)C1CCN(C(=O)c2cccc(CN3CCOCC3)c2)CC1 | -0.727 | 6.94 | 4.41 | 25.6 | 4.57 | 2.21 | 0.702 | -3.07 | 1.05 | 0 | 79
Cc1nc(-c2ccsc2)ccc1C(=O)NCCN1CCOCC1 | -6.91 | 10.5 | -3.72 | 7.24 | 4.32 | -0.383 | 8.02 | 1.25 | 6.37 | 19.5 | -8.61
Cc1nccn1-c1cc(CNC(=O)c2ccccn2)ccn1 | -3.33 | 16.4 | 4.31 | 6.49 | 3.33 | -0.455 | 17.6 | 15.2 | 2.15 | 20 | -4.24
COc1ccc(OC)c(C(C)Nc2nc3c(C)nn(C)c3c(=O)n2C)c1 (stereo unspecified) | -5.58 | -5.2 | 5.05 | 1.13 | -6.2 | -22.1 | 14.8 | 38.9 | -2.15 | -3.7 | -5.55
CN(C)CC1(O)CCN(S(=O)(=O)c2ccc(F)c(F)c2)C1 (stereo unspecified) | -6.44 | 23 | -0.681 | -1.29 | 5.34 | -3.48 | 20.9 | 1.49 | 3.23 | 6.49 | -21.7
